# From PubChem BioAssay AID743088 (The Scripps Research Institute Molecular Screening Center, 2013)
# Values without a mark were called inactive.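 Rule for the calls: active = binding inhibited by at least 50%, or stimulated by at least 50%, shown as inhibition of -50% or lower; inactive = the rest.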
# Test system: Potassium Channel KATP
# Assay: off-target binding across receptor panel, profiling panel, selectivity assay for AVPR1a antagonist project, biochemical, Panlabs HitProfilingScreen (AID 743088)
# Settings: Panlabs radioligand binding panel, 30 targets, at 10 µM, active compounds read high
structure (smiles),measurement,value
O=C(C1CCN(c2ccc(Cl)cn2)CC1)N(CC1CC1)c1ccc(Cl)cc1,inhibition of binding,19%
